MPTP inh: permeability transition pore inhibition. AID 602449. actives 1.4% (n = 360,000). isolated mouse mitochondria, Ca2+ swelling absorbance, 30 min. inhibition, % at 10 µM;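 active = inhibition of 50% or more, scaled per plate between neutral and stimulator controls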;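 note: 0% = DMSO wells given calcium and 100% = 1 mM EGTA wells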
H9c2 TAG inh: triacylglycerol accumulation inhibition; actives 0.66% (n = 230,000); inhibition, % at 12.5 µM; H9c2 cells, Nile Red lipid (TAG) fluorescence; cells loaded with 200 µM oleic acid;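 active = pattern-corrected inhibition of lipid staining of at least 50% with the nuclear-stain viability signal not falling by more than 50%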;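 note: 0% = DMSO wells and 100% = triacsin C control wells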
aDG glyco act: alpha-DG glycosylation activation. activation, % at 10 µM. actives 0.22% (n = 360,000). Pro5-aDG cells, alpha-DG glycosylation AlphaScreen (IIH6); 0% Pro5, 100% B10-LARGE cell signal;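 active = activation of at least 8% versus controls, or a plate z-score of at least 8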;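 note: Pro5 are CHO cells carrying HIG-tagged alpha-DG that lacks glycosylation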
NadD block: NadD (S. aureus) enzyme inhibition; purified NadD enzyme, colorimetric absorbance read-out; inhibition, % at 20 µM; actives 0.78% (n = 360,000); AID 602399; in the data active = inhibition above about 26%
NadD inh conf: NadD (S. aureus) inhibition, single concentration confirmation. actives 13% (n = 2,000). AID 624309. shares compounds with NadD block. purified S. aureus NadD, colorimetric enzyme assay. inhibition, % at 20 µM; in the data active = inhibition mostly above about 42%, no sharp cut-off; inactive = mostly below about 42%
MPTP counter: membrane potential counter-screen of mitochondrial pore inhibitors. shares compounds with MPTP inh. isolated mitochondria, Rhodamine 123 fluorescence. inhibition, % at 10 µM. actives 78% (n = 5,000). AID 624504; in the data active = inhibition above about 22%;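 note: 0% = DMSO vehicle and 100% = positive control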
TAG conf: triacylglycerol accumulation inhibition, confirmation; H9c2 lipid accumulation, Nile Red fluorescence; cells loaded with 200 µM oleic acid; shares compounds with H9c2 TAG inh; actives 71% (n = 990); AID 651629; inhibition, % at 12.5 µM;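 active = mean inhibition across replicates of 40% or more; inactive = mean inhibition below 40%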;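 note: plate controls were DMSO only wells for no effect and Triacsin C treated wells for full effect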
Numbers without * were called inactive. The list is not random: actives were taken first. Their share in the collection is about 2.7%.

Results for Cc1cccc(N2CCN(C(=O)CCCn3c(=S)[nH]c4cc5c(cc4c3=O)OCO5)CC2)c1C ?
MPTP inh: 8; H9c2 TAG inh: 54*; aDG glyco act: 1; NadD block: 56*; NadD inh conf: 14; TAG conf: 38

What do the screens show for `N#C/C(=C(/O)CSc1ccccn1)c1nc2ccccc2s1`?
MPTP inh: 2; H9c2 TAG inh: 24; aDG glyco act: 0; NadD block: 3

Results for O=C1C=C(N2CCOCC2)c2ccccc2C1=O ?
MPTP inh: 4; aDG glyco act: 2; NadD block: 7

Results for CCCCCCCCCCS(=O)(=O)N/N=C/c1ccccc1OC ?
MPTP inh: 20; aDG glyco act: 0; NadD block: 7

What do the screens show for `COc1cccc(-c2cnc(C(O)c3c(C)cc(C)cc3C)[nH]2)c1` (configuration not stated)?
MPTP inh: 1; H9c2 TAG inh: -9; aDG glyco act: 0; NadD block: -4

Results for O=[N+]([O-])c1ccc2nc(-c3ccccc3[N+](=O)[O-])[nH]c2c1 ?
MPTP inh: 16; H9c2 TAG inh: 2; aDG glyco act: 0; NadD block: -3

What do the screens show for `COc1cc(C#Cc2c(-c3cncn3C)n(C)c3ccc(-c4ccc5cc[nH]c5c4)cc23)cc(OC)c1`?
MPTP inh: 0; H9c2 TAG inh: 82*; aDG glyco act: 4; NadD block: 39*; NadD inh conf: 47; TAG conf: 74*

What do the screens show for `CCOc1ccc(NC(=O)c2ccc(NC(=O)CSc3nc4ccccc4c(=O)[nH]3)cc2)cc1`?
MPTP inh: -1; H9c2 TAG inh: 61*; aDG glyco act: 0; NadD block: 43*; NadD inh conf: 7; TAG conf: 63*

Results for Cc1ccc(NC(=O)COC(=O)c2ccc3c(c2)NC(=O)C2CCCN32)cc1 (configuration not stated) ?
MPTP inh: 2; H9c2 TAG inh: 66*; aDG glyco act: 0; NadD block: 38*; NadD inh conf: 32; TAG conf: 22

How did COC(=O)[C@]1(C)N[C@H](CN(C)C(=O)NC(C)C)[C@@H]2C(=O)N(C)C(=O)[C@@H]21 do in these assays?
MPTP inh: -1; H9c2 TAG inh: -4; aDG glyco act: 0; NadD block: 0

What do the screens show for `CCCCC(CC)C(=O)Nc1cc(C(=O)NCc2ccc(C)cc2)ccc1N1CCC2(CC1)CC(c1ccccc1)=NO2` (configuration not stated)?
MPTP inh: 0; H9c2 TAG inh: 56*; aDG glyco act: 0; NadD block: 33*; NadD inh conf: 2; TAG conf: 55*

How did O=C(Nc1ccc(-c2csc(Nc3cccc(C(F)(F)F)c3)n2)cc1)c1cc([N+](=O)[O-])cc(C(F)(F)F)c1 do in these assays?
MPTP inh: 3; H9c2 TAG inh: 71*; aDG glyco act: 0; NadD block: 33*; NadD inh conf: 5; TAG conf: 68*

How did COc1ccc(C(CNC(=O)c2cccc(S(=O)(=O)Nc3ccc(F)cc3)c2)N2CCCCC2)cc1 (configuration not stated) do in these assays?
MPTP inh: 0; H9c2 TAG inh: 16; aDG glyco act: 0; NadD block: 2

How did O=C(Nc1nnc(C2CC2)s1)c1ccc(Cl)c(S(=O)(=O)N2CCc3ccccc3C2)c1 do in these assays?
MPTP inh: 51*; aDG glyco act: 0; NadD block: 33*; NadD inh conf: -1; MPTP counter: 60*

How did CCOC(=O)c1ccc2c(c1)nc(SCC(=O)c1ccco1)n2CC do in these assays?
MPTP inh: 0; H9c2 TAG inh: -19; aDG glyco act: 0; NadD block: -2

What do the screens show for `Cc1c(C(=O)N2CC3(CC(c4cccc(NC(=O)CC(c5ccccc5)c5ccccc5)c4)=NO3)C[C@@H]2C(N)=O)cc([N+](=O)[O-])cc1[N+](=O)[O-]` (some centres not stated)?
MPTP inh: 2; H9c2 TAG inh: 54*; aDG glyco act: 0; NadD block: 30*; NadD inh conf: 48*; TAG conf: 43*

What do the screens show for `COC(=O)[C@]12CCCCC=C1N(CCC1=CCCCC1)C(=O)[C@H](CC(=O)NCc1cccc(C(F)(F)F)c1)C2`?
MPTP inh: 1; aDG glyco act: 0; NadD block: -2

How did OCCCn1c(C2CCCN2c2nc(-c3ccc(Cl)cc3)cs2)nc2cc(Cl)c(N3CCCCC3)cc21 (configuration not stated) do in these assays?
MPTP inh: 1; H9c2 TAG inh: 62*; aDG glyco act: -1; NadD block: 33*; NadD inh conf: 10; TAG conf: 56*

Results for COc1ccc(-c2nn(-c3ccccc3)cc2/C=C2/SC(=S)N(CCC(=O)O)C2=O)c(C)c1 ?
MPTP inh: 1; aDG glyco act: 0; NadD block: 25

Results for Cc1cc(C)c(NC(=O)CSc2nc3ccc(NC(=O)CSc4nnnn4Cc4ccccc4)cc3s2)c(C)c1 ?
MPTP inh: 3; H9c2 TAG inh: 56*; aDG glyco act: 0; NadD block: 47*; NadD inh conf: -3; TAG conf: 42*

What do the screens show for `Cc1ccc(-c2csc(NC(=O)c3ccccc3Cl)c2C(=O)O)cc1`?
MPTP inh: 1; aDG glyco act: 0; NadD block: -2

How did O=C(Nc1ccncc1)c1c(F)c(F)c(F)c(F)c1F do in these assays?
MPTP inh: 2; H9c2 TAG inh: -10; aDG glyco act: 0; NadD block: -7

How did CC[C@H](C)[C@H]1CNC(=S)N1CC1CCN(CCC23CC4CC(CC(C4)C2)C3)CC1 do in these assays?
MPTP inh: 2; H9c2 TAG inh: 11; aDG glyco act: 1; NadD block: 7

What do the screens show for `COc1cc(C#Cc2c(-c3cncn3C)n(C)c3ccc(-c4ccc(OC)c(OC)c4)cc23)cc(OC)c1`?
MPTP inh: 1; H9c2 TAG inh: 70*; aDG glyco act: 4; NadD block: 38*; NadD inh conf: 24; TAG conf: 69*

Results for Oc1ccc(C[C@H]2CNC(=S)N2CC2CCCN2C[C@H](Cc2ccc(O)cc2)N2C[C@H](Cc3ccc(O)cc3)N(CC3CCCCC3)C2=S)cc1 (some centres not stated) ?
MPTP inh: -2; H9c2 TAG inh: 75*; aDG glyco act: -1; NadD block: 48*; NadD inh conf: 47; TAG conf: 73*

Assay outcomes deposited in PubChem BioAssay by Sanford-Burnham Center for Chemical Genomics.
